# Measurements published in ChEMBL document CHEMBL1961873, “Compounds: GSK PKIS; Assays: Nanosyn kinase panel” (2012).
# Columns and labels:
# [1] = biological target: Tyrosine-protein kinase SYK (Homo sapiens) (UniProt P43405); settings: at 1 µM
# [2] = biological target: T1, Tyrosine-protein kinase Tec (Homo sapiens) (UniProt P42680); settings: at 0.1 µM
# T1 sequence (whole entry): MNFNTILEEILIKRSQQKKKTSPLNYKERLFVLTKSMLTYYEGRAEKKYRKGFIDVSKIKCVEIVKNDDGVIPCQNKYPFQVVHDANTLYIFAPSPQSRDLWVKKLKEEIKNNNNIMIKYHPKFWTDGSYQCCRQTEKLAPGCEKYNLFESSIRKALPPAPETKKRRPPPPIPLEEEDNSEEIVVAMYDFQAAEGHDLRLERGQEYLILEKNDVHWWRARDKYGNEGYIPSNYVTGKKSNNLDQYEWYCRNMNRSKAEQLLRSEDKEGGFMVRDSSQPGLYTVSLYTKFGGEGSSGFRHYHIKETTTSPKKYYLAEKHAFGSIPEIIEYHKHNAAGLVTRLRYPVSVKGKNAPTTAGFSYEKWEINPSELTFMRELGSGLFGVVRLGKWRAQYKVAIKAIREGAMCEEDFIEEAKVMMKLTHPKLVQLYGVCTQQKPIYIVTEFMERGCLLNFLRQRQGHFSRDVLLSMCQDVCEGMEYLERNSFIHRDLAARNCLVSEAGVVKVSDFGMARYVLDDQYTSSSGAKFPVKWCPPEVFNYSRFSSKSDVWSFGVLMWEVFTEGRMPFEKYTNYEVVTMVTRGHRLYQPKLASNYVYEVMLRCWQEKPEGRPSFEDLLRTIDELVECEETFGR
# [3] = biological target: T1, Tyrosine-protein kinase Tec (Homo sapiens); settings: at 1 µM
# [4] = biological target: Angiopoietin-1 receptor (Homo sapiens) (UniProt Q02763); settings: at 0.1 µM
# Angiopoietin-1 receptor (Homo sapiens), sequence (Q02763 whole entry): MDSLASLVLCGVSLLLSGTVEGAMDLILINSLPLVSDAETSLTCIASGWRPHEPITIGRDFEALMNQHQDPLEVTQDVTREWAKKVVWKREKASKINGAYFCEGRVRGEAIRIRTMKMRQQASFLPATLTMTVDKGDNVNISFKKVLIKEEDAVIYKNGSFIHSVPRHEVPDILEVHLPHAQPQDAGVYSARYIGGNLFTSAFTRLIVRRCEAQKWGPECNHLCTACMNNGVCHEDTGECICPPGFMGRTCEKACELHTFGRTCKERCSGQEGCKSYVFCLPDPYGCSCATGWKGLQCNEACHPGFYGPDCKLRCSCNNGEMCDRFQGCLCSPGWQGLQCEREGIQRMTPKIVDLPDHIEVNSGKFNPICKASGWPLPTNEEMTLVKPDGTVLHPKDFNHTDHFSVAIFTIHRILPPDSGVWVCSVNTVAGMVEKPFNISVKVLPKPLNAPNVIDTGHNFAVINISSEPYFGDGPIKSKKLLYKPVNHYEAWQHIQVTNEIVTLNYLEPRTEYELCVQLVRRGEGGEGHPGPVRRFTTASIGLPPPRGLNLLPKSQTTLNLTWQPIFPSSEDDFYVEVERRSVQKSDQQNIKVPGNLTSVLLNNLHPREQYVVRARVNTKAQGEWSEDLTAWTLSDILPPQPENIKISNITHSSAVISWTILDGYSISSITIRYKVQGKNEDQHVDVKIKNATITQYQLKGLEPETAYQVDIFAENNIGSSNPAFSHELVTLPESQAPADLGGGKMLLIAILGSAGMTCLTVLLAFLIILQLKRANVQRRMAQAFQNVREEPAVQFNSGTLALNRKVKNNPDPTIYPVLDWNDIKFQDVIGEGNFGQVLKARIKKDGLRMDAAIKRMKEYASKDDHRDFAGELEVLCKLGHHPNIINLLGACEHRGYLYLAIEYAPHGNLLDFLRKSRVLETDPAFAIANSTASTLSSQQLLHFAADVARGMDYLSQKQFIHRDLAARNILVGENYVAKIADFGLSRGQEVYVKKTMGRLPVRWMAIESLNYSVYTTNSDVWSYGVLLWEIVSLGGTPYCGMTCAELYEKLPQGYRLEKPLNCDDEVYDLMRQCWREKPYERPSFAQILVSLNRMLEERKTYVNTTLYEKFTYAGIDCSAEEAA
# [5] = biological target: Angiopoietin-1 receptor (Homo sapiens) (UniProt Q02763); settings: at 1 µM
# [6] = biological target: T2, Non-receptor tyrosine-protein kinase TNK1 (Homo sapiens) (UniProt Q13470); settings: at 0.1 µM
# T2 sequence (whole entry): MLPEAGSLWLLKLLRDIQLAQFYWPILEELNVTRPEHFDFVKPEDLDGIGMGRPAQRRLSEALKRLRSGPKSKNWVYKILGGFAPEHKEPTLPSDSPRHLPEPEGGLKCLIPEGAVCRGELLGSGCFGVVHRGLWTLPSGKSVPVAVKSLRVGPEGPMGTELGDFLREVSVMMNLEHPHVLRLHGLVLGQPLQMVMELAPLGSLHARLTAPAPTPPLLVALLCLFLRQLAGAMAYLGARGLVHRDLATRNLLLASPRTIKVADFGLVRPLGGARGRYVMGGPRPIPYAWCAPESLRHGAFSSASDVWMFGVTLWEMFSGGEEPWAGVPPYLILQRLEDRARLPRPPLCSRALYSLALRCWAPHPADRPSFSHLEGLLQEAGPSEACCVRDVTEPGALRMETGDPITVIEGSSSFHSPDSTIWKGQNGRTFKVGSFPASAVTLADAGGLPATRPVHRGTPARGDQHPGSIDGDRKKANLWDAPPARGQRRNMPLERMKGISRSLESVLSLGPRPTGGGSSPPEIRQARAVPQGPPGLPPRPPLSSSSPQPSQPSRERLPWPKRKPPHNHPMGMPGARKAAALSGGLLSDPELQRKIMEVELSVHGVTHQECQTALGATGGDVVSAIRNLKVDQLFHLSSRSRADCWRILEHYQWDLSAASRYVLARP
# [7] = biological target: T2, Non-receptor tyrosine-protein kinase TNK1 (Homo sapiens); settings: at 1 µM
# [8] = biological target: Activated CDC42 kinase 1 (Homo sapiens) (UniProt Q07912); settings: at 0.1 µM
# Activated CDC42 kinase 1 (Homo sapiens), sequence (Q07912 whole entry, looked up): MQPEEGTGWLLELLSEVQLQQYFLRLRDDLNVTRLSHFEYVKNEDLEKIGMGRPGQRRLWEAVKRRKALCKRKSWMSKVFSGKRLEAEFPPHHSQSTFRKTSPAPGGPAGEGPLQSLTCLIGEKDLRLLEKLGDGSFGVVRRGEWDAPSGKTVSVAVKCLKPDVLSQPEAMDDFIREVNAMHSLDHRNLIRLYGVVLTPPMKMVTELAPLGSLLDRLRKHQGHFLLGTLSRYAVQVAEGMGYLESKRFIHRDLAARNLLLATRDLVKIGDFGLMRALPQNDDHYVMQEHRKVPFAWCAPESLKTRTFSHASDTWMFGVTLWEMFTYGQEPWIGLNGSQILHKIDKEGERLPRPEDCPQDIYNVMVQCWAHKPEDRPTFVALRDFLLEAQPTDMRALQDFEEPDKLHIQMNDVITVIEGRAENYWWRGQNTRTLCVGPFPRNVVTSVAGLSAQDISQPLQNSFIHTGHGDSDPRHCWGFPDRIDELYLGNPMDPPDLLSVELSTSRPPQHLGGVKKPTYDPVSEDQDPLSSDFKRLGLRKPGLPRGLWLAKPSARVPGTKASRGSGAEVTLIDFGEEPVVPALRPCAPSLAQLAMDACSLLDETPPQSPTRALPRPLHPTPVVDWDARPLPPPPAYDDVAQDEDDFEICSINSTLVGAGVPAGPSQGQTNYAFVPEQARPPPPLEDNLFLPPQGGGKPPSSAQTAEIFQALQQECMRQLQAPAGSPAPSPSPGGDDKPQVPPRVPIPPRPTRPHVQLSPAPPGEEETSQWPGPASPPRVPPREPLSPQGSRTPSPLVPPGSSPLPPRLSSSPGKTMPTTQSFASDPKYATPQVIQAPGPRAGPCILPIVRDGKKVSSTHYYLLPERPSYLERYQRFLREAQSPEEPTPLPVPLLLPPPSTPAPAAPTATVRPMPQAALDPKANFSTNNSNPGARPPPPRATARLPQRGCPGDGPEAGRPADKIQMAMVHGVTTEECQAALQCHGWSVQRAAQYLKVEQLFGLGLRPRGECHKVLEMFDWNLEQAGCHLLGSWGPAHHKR
# [9] = biological target: Activated CDC42 kinase 1 (Homo sapiens) (UniProt Q07912); settings: at 1 µM
# [10] = biological target: High affinity nerve growth factor receptor (Homo sapiens) (UniProt P04629); settings: at 0.1 µM
# High affinity nerve growth factor receptor (Homo sapiens), sequence (P04629 33-796 limits assumed): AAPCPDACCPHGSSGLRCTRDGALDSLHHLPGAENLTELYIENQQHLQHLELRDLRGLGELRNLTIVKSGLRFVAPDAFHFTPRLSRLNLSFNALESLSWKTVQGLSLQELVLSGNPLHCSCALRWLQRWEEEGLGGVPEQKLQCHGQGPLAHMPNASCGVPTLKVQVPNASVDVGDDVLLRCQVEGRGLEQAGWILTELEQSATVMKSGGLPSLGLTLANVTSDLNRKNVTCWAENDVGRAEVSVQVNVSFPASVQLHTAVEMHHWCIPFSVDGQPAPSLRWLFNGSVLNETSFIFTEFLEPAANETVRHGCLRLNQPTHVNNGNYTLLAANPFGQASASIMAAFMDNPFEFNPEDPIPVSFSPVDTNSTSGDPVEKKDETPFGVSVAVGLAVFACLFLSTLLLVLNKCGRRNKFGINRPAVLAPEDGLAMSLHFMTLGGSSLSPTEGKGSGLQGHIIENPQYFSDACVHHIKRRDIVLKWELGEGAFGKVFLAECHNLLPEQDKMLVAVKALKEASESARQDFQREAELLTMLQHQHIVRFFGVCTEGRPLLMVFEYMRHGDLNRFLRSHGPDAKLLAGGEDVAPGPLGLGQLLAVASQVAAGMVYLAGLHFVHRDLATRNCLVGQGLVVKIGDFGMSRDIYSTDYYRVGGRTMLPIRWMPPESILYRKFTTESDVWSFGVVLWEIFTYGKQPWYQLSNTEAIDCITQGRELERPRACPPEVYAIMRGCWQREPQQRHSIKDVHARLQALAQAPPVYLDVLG
# [11] = biological target: High affinity nerve growth factor receptor (Homo sapiens) (UniProt P04629); settings: at 1 µM
# [12] = biological target: BDNF/NT-3 growth factors receptor (Homo sapiens) (UniProt Q16620); settings: at 0.1 µM
# [13] = biological target: BDNF/NT-3 growth factors receptor (Homo sapiens) (UniProt Q16620); settings: at 1 µM
# [14] = biological target: NT-3 growth factor receptor (Homo sapiens) (UniProt Q16288); settings: at 0.1 µM
# NT-3 growth factor receptor (Homo sapiens), sequence (Q16288 32-839 limits assumed): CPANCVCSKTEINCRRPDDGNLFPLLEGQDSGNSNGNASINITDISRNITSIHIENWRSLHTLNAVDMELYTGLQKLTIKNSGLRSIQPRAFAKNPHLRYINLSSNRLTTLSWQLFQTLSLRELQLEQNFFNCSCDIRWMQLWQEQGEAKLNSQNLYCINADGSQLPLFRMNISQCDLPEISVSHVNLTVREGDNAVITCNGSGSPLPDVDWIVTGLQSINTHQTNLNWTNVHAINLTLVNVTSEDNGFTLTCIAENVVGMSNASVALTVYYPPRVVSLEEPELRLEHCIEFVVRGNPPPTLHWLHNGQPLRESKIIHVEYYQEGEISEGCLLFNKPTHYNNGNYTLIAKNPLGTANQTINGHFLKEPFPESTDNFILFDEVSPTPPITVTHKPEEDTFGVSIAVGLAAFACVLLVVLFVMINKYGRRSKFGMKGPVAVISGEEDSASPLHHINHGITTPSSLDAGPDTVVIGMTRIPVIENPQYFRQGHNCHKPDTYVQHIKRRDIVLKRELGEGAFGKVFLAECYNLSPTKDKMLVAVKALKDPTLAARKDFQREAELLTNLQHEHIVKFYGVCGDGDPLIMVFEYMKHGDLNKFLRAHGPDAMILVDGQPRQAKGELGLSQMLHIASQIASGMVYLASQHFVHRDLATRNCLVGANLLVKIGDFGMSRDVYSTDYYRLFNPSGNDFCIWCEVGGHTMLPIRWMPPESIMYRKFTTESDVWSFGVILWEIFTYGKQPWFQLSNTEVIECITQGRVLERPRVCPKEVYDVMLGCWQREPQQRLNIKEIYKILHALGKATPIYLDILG
# [15] = biological target: NT-3 growth factor receptor (Homo sapiens) (UniProt Q16288); settings: at 1 µM
# [16] = biological target: T3, Tyrosine-protein kinase TXK (Homo sapiens) (UniProt P42681); settings: at 0.1 µM
# T3 sequence (whole entry): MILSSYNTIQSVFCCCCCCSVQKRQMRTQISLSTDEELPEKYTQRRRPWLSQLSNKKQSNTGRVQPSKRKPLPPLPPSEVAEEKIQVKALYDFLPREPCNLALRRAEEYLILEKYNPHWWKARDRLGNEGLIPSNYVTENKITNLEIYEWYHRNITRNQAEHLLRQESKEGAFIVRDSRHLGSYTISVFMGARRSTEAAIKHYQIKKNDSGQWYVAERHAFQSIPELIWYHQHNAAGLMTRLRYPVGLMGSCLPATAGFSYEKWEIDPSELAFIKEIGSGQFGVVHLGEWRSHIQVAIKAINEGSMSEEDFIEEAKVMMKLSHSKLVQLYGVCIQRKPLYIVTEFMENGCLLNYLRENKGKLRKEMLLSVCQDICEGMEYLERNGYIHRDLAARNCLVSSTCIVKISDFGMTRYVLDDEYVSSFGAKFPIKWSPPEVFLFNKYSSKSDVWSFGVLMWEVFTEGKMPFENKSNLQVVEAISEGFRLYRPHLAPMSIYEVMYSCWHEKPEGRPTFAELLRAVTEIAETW
# [17] = biological target: T3, Tyrosine-protein kinase TXK (Homo sapiens); settings: at 1 µM
# [18] = biological target: Non-receptor tyrosine-protein kinase TYK2 (Homo sapiens) (UniProt P29597); settings: at 0.1 µM;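 further: each value is a mean of the inhibition readings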
# Non-receptor tyrosine-protein kinase TYK2 (Homo sapiens), sequence (P29597 whole entry): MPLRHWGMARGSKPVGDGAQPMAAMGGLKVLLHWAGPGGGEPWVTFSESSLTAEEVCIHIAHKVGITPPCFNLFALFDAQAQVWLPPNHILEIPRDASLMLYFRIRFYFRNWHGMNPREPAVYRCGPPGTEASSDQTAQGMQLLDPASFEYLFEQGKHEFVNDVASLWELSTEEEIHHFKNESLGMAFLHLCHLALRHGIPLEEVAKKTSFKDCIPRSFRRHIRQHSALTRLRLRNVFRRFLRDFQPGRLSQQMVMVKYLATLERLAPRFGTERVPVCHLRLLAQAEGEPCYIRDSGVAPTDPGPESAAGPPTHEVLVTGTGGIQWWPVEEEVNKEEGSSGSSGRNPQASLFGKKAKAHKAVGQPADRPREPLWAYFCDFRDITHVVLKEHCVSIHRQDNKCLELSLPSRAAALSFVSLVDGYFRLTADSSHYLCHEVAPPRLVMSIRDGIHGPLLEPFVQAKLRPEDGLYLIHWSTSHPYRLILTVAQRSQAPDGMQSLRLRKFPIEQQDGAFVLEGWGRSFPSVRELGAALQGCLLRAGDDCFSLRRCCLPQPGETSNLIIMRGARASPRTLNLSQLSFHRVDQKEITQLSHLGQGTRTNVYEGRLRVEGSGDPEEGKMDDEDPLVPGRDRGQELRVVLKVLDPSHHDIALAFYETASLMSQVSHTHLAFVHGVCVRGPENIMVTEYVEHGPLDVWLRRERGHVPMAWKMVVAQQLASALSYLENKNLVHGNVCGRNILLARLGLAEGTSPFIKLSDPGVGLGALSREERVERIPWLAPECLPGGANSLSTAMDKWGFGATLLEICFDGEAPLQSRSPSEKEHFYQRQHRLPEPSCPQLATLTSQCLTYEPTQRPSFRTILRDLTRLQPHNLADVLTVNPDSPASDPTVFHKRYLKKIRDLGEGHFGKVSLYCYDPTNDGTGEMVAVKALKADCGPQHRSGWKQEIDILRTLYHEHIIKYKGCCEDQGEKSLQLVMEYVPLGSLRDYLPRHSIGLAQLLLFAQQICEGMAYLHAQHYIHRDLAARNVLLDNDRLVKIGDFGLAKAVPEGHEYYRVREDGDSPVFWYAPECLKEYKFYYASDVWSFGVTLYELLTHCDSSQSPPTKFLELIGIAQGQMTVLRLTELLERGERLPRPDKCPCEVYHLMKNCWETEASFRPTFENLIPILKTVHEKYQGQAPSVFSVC
# [19] = biological target: T4, Dual specificity protein kinase TTK (Homo sapiens) (UniProt P33981); settings: at 1 µM;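 further: reported figures are mean TTK inhibition at 1 µM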
# T4 sequence (whole entry): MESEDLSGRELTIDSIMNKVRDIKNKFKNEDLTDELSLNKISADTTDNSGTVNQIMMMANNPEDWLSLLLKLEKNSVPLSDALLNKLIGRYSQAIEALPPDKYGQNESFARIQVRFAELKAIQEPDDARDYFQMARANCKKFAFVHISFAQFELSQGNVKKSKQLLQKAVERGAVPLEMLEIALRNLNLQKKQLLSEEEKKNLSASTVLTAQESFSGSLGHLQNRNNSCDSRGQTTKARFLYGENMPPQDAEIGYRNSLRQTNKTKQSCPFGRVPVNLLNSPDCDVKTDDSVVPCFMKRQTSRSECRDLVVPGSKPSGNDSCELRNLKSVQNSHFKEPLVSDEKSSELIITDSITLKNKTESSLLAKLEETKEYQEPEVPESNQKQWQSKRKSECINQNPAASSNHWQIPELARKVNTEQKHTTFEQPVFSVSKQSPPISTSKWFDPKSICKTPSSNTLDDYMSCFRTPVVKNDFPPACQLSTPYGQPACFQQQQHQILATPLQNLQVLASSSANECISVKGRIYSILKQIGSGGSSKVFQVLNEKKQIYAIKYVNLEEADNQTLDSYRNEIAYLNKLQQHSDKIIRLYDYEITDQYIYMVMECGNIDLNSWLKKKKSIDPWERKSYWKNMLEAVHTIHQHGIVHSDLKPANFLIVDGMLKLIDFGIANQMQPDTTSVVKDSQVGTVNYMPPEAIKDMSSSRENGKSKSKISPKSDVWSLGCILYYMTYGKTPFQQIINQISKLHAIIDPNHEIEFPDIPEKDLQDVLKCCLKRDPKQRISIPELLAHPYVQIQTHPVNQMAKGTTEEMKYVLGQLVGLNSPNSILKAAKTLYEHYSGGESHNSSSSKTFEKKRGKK
# [20] = biological target: T5, Aurora kinase A (Homo sapiens) (UniProt O14965); settings: at 0.1 µM;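 further: each reported value is a mean percent inhibition of Aurora-A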
# T5 sequence (whole entry): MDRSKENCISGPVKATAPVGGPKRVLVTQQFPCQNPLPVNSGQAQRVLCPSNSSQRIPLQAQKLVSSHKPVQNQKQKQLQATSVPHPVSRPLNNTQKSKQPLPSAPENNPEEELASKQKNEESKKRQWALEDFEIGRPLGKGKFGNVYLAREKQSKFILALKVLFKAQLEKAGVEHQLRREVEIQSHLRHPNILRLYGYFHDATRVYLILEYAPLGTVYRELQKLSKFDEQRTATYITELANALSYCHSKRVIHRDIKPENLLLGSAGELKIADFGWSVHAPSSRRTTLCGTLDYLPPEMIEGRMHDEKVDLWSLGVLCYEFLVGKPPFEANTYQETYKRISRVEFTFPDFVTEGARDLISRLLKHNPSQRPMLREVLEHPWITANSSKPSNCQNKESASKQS
SMILES,inhibition [1] [%],inhibition [2] [%],inhibition [3] [%],inhibition [4] [%],inhibition [5] [%],inhibition [6] [%],inhibition [7] [%],inhibition [8] [%],inhibition [9] [%],inhibition [10] [%],inhibition [11] [%],inhibition [12] [%],inhibition [13] [%],inhibition [14] [%],inhibition [15] [%],inhibition [16] [%],inhibition [17] [%],inhibition [18] [%],inhibition [19] [%],inhibition [20] [%]
[O-][S+]1CCN(Cc2ccc(-c3ccc4ncnc(Nc5ccc(OCc6ccccc6)c(F)c5)c4c3)o2)CC1,-0.11,3.42,4.7,2.18,2.24,0.61,7.01,0.67,0.38,1.24,1.44,1.84,1.51,0.84,2.26,2.49,3.34,-3.81,12.9,2.01
CC(=O)Nc1cccc(C#Cc2cncnc2Nc2ccc(OCc3cccc(F)c3)c(Cl)c2)n1,-0.2,-0.56,0.51,-1.08,2.93,-0.47,13.1,-0.48,2.35,-4.25,-2.48,-1.79,0.05,-0.41,4.04,0.96,0.46,4.58,10.8,-0.41
Cc1nn(C)c2cc(N(C)c3ccnc(Nc4cccc(S(N)(=O)=O)c4)n3)ccc12,-0.53,25.8,67.9,10.6,52.5,30,80.7,0.86,10.2,2.81,6.3,2.64,11.7,2.83,12.3,53.5,79.2,-1.02,26.4,20
NS(=O)(=O)c1ccc(N/N=C2\C(=O)Nc3ccc(C(=O)NCCc4c[nH]cn4)cc32)cc1,-0.45,5.46,12.1,1.64,3.16,1.59,10.1,1.35,2.72,5.55,14.9,6.79,31.4,9.97,41.8,3.49,3.55,-1.79,71.5,3.83
Cc1ccc(NC(=O)c2ccnc(N3CCCC3)c2)cc1-c1ccc(C(=O)NCC2CC2)cc1,-1.46,0.49,3.83,1.03,5.42,2.43,-2.64,1.07,1.27,1.92,2.28,3.47,1.15,3.16,3.39,-1.04,0.09,-3.05,16.9,0.15
Fc1cccc(COc2ccc(Nc3ncnc4cc(-c5ccc[nH]5)sc34)cc2Cl)c1,2.33,-0.22,3.69,2.27,8.54,1.22,1.7,0.28,0.88,2.39,2.72,2.62,0.88,2.48,2.41,2.95,9.57,-1,10.7,-2.74
CCn1c(-c2nonc2N)nc2c(N3CCCC3)nccc21,2.9,-1.85,-3.76,0.7,0.05,-3.68,-3.3,-0.78,-0.6,1.23,0.75,-0.07,0.49,-0.45,-0.34,-0.75,-2.21,2.25,-1.76,-1.86
Nc1nc(-c2ccccn2)c(-c2ccc3ncccc3n2)s1,-0.74,3.91,7.33,2.07,1.68,3.7,5.67,2.33,2.94,3.9,1.12,2.11,2.56,1.67,4.07,2.05,3.04,-3.74,7.95,2.15
COc1cc2ncn(-c3cc(O[C@@H](C)c4ccccc4Cl)c(C(N)=O)s3)c2cc1OC,-4.6,1.7,7.65,4.95,24.2,33.8,79.5,3.06,6.07,1.91,6.09,5.59,18.6,6.76,32.5,-1.39,5.82,-2.87,9.98,4.95
c1cnn2ncc(-c3ccnc(Nc4ccc5c(c4)OCCO5)n3)c2c1,13.2,6.85,19.8,3.72,20.5,18.1,64.5,3.29,21.7,5.45,9.5,5.33,18.1,5.54,21.3,4.21,17.6,-1.73,35,9.49
COc1cc(C=NNc2ncnc3c2cnn3-c2ccccc2)ccc1O,43.1,4.48,12.9,13,52.4,10.8,51.1,1.06,5.3,3.95,14.3,5.2,33.1,5.23,34.6,3.66,5.94,-0.09,10.5,23
COC(=O)Nc1nc2cc(Oc3ccc(NC(=O)Nc4cccc(C(=O)O)c4)cc3)ccc2[nH]1,-0.23,-2.22,0.87,1.97,7.16,-0.91,17.4,-0.08,0.6,1.98,3.47,0.82,1.02,1.95,3.8,-2.97,1.48,1.17,9.64,-1.89
COC(=O)Nc1nc2cc(Oc3cccc(NC(=O)Nc4cc(C(F)(F)F)ccc4F)c3)ccc2[nH]1,-0.22,1.48,2.64,1.09,5.44,-0.45,-3.58,-0.5,-1.08,-2.72,-0.96,-0.54,2.43,-0.83,5.81,2.14,2.8,1.53,0.75,1.04
